# Reference: PubChem BioAssay (NCI)
# The panel holds about 83,000 compounds, 20% with a hit somewhere; the sample as a whole holds those more often.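 Activity criterion: percent growth below 10, measured after cells in 96-well plates were exposed to a single compound concentration for 48 hours.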 Unmarked numbers belong to inactive results. Active and inactive are the calls of the source.
# Columns and labels:
# Assay in all cases: NCI-60 one-dose screen, 48 h (100 = growth as untreated, 0 = no growth, -100 = all killed)
# Conditions in all cases: 10 µM unless noted
# [1] = tested on: NCI-H23 lung
# [2] = tested on: NCI-H322M lung
# [3] = tested on: HOP-62 NSCLC
# [4] = tested on: NCI-H460 lung
# [5] = tested on: HOP-92 NSCLC
# [6] = tested on: NCI-H522 lung
# [7] = tested on: A549/ATCC NSCLC
# [8] = tested on: 786-0 renal
# [9] = tested on: COLO 205 colon
# [10] = tested on: DU-145 prostate
# [11] = tested on: K-562 leukemia
# [12] = tested on: MALME-3M melanoma
# [13] = tested on: MDA-MB-231 breast
# [14] = tested on: RXF 393 renal
# [15] = tested on: SF-268 CNS
# [16] = tested on: SF-295 CNS
# [17] = tested on: SF-539 CNS
# [18] = tested on: UACC-257 melanoma
# [19] = tested on: M14 melanoma
# [20] = tested on: HCT-15 colon
Compound,growth [1],growth [2],growth [3],growth [4],growth [5],growth [6],growth [7],growth [8],growth [9],growth [10],growth [11],growth [12],growth [13],growth [14],growth [15],growth [16],growth [17],growth [18],growth [19],growth [20]
COC(=O)c1ccc(NC(=O)CSc2nc3ccccc3c(=O)n2-c2ccccc2)cc1,95.4%,103%,106%,99.2%,79.7%,80.6%,88.8%,100%,120%,108%,95.1%,109%,95.7%,111%,92%,102%,100%,90.4%,105%,105%
COC(=O)C1(C)CCC[C@]2(C)[C@H]3C[C@H]4C(C(C)C)=C[C@]3(CC[C@@H]12)[C@H]1[C@@H]4[C@@H](OCC#CCN2CCOCC2)CC[C@@H]1OCC#CCN1CCOCC1 (stereo not given in full),82.6%,102%,85.3%,94%,54.9%,74.4%,66.8%,86.1%,89.2%,95.5%,70.3%,79.3%,77.2%,91.9%,83.7%,93.9%,86.2%,83.8%,81.6%,85.5%
COc1cc(/C=C2\Oc3cc(OCCCN4CCCC4)ccc3C2=O)cc(OC)c1,69.9%,77.1%,91.5%,-71.1% (active),67.6%,76.7%,33.2%,73.6%,71%,33.6%,-63.3% (active),93%,53.7%,60.4%,72.5%,85.7%,-90.3% (active),81.4%,-60.1% (active),5.66% (active)
O=C(N/N=C/c1ccccc1O)C(=O)Nc1ccc(F)cc1,57.7%,26.6%,50.1%,23.1%,65%,15.7%,44.8%,53.8%,9.67% (active),46.5%,42.3%,70.9%,43.8%,74.3%,48.8%,4.78% (active),33.7%,27.2%,50%,28.2%
CCOC(=O)CSc1c(-c2ccccc2)c2cc(Cl)ccc2[nH]c1=O,101%,94.9%,94.5%,101%,100%,91.2%,102%,97.1%,110%,103%,84.1%,114%,104%,103%,102%,69.6%,107%,120%,104%,91.7%
COc1ccc(-c2nc(-c3ccccn3)c(-c3ccccn3)n2CC(C)C)cc1OC1CCCC1,31.2%,9.32% (active),28.3%,5.25% (active),35.2%,20.8%,8.04% (active),24.5%,12.1%,28.7%,10.4%,16.5%,30.8%,19.3%,19%,8.48% (active),39%,28.8%,20.9%,33.9%
Nc1ccc(-n2c(=O)oc3ccc(Cl)cc3c2=O)c(Cl)c1,-4.26% (active),-2.46% (active),-6.88% (active),2.28% (active),-13.1% (active),-20.1% (active),6.26% (active),-33.5% (active),-27.4% (active),9.79% (active),7.44% (active),-29.6% (active),-25.6% (active),-6.99% (active),3.88% (active),-58% (active),-5.36% (active),-21.1% (active),-11.2% (active),1.16% (active)
CCOC(=O)c1sc(-c2ccc(OS(=O)(=O)C[C@]34CCC(CC3=O)C4(C)C)c(C=O)c2)nc1C,28.5%,50.4%,8.26% (active),-1.32% (active),38.4%,1.5% (active),15.4%,27.4%,-34.9% (active),21.3%,7.5% (active),38.1%,19.7%,52.9%,15%,26.2%,43.2%,4.31% (active),3.97% (active),5.75% (active)
